Tests used:
Assay in all cases: yeast three-hybrid, YBZ-1, SC-Leu-His + 0.5 mM 3-AT, 4 days
Settings in all cases: tags: N-Gal4 AD-HA kept; label: inside an RPR1-promoter hybrid RNA with tandem MS2 sites; ssRNA
PUM1 PUF domain R5-KSN = PUM1 PUF domain R5-KSN (Homo sapiens, UniProt Q14671 828-1176, C1007K;R1008S;Q1011N)
Method in brief: (§1)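 Pumilio-1 PUF domain libraries, randomized (NNK) at the three base-contacting residues of each repeat, were co-expressed with matching RNA elements from a centromeric plasmid in strain YBZ-1 (LexA–MS2 coat fusion, HIS3 reporter). Transformants were plated on SC-Leu (input) and SC-Leu-His + 0.5 mM 3-AT (selection) for four days, and repeat regions were PCR-amplified and Illumina-sequenced. The interaction score is the log2 change in variant frequency from input to selection, with pseudocount 1 where absent.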

PUM1 PUF domain R4-CPL = PUM1 PUF domain R4-CPL (Homo sapiens, UniProt Q14671 828-1176, N971C;H972P;Q975L)
Sequence of PUM1 PUF domain R4-CPL (Q14671 828-1176 N971C/H972P/Q975L): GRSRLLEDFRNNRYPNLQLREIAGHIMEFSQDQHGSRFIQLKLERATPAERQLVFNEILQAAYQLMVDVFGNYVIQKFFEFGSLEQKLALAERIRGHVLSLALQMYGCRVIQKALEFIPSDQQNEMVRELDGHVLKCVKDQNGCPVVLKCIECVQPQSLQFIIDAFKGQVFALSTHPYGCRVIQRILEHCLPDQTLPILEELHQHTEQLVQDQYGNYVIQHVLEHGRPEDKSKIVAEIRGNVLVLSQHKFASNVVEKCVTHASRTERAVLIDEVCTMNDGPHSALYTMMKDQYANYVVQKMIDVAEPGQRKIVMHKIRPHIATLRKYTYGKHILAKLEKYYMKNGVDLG
Method in brief: as §1

PUM1 PUF domain R4-FGQ = PUM1 PUF domain R4-FGQ (Homo sapiens, UniProt Q14671 828-1176, N971F;H972G)
Sequence of PUM1 PUF domain R4-FGQ (Q14671 828-1176 N971F/H972G): as the sequence (Q14671 828-1176 N971C/H972P/Q975L) above, with C144F, P145G, L148Q counted along it
Method in brief: as §1

PUM1 PUF domain R1-YKR = PUM1 PUF domain R1-YKR (Homo sapiens, UniProt Q14671 828-1176, S863Y;R864K;Q867R)
Sequence of PUM1 PUF domain R1-YKR (Q14671 828-1176 S863Y/R864K/Q867R): as the sequence (Q14671 828-1176 N971C/H972P/Q975L) above, with S36Y, R37K, Q40R, C144N, P145H, L148Q counted along it
Method in brief: as §1

PUM1 PUF domain R1-RRR = PUM1 PUF domain R1-RRR (Homo sapiens, UniProt Q14671 828-1176, S863R;Q867R)
Sequence of PUM1 PUF domain R1-RRR (Q14671 828-1176 S863R/Q867R): as the sequence (Q14671 828-1176 N971C/H972P/Q975L) above, with S36R, Q40R, C144N, P145H, L148Q counted along it
Method in brief: as §1

PUM1 PUF domain R8-RHN = PUM1 PUF domain R8-RHN (Homo sapiens, UniProt Q14671 828-1176, N1122R;Y1123H;Q1126N)
Sequence of PUM1 PUF domain R8-RHN (Q14671 828-1176 N1122R/Y1123H/Q1126N): as the sequence (Q14671 828-1176 N971C/H972P/Q975L) above, with C144N, P145H, L148Q, N295R, Y296H, Q299N counted along it
Method in brief: as §1

PUM1 PUF domain R2-AVA = PUM1 PUF domain R2-AVA (Homo sapiens, UniProt Q14671 828-1176, N899A;Y900V;Q903A)
Sequence of PUM1 PUF domain R2-AVA (Q14671 828-1176 N899A/Y900V/Q903A): as the sequence (Q14671 828-1176 N971C/H972P/Q975L) above, with N72A, Y73V, Q76A, C144N, P145H, L148Q counted along it
Method in brief: as §1

PUM1 PUF domain R3-YWR = PUM1 PUF domain R3-YWR (Homo sapiens, UniProt Q14671 828-1176, C935Y;R936W;Q939R)
Sequence of PUM1 PUF domain R3-YWR (Q14671 828-1176 C935Y/R936W/Q939R): as the sequence (Q14671 828-1176 N971C/H972P/Q975L) above, with C108Y, R109W, Q112R, C144N, P145H, L148Q counted along it
Method in brief: as §1

PUM1 PUF domain R3-YRS = PUM1 PUF domain R3-YRS (Homo sapiens, UniProt Q14671 828-1176, C935Y;Q939S)
Sequence of PUM1 PUF domain R3-YRS (Q14671 828-1176 C935Y/Q939S): as the sequence (Q14671 828-1176 N971C/H972P/Q975L) above, with C108Y, Q112S, C144N, P145H, L148Q counted along it
Method in brief: as §1

PUM1 PUF domain R3-CNT = PUM1 PUF domain R3-CNT (Homo sapiens, UniProt Q14671 828-1176, R936N;Q939T)
Sequence of PUM1 PUF domain R3-CNT (Q14671 828-1176 R936N/Q939T): as the sequence (Q14671 828-1176 N971C/H972P/Q975L) above, with R109N, Q112T, C144N, P145H, L148Q counted along it
Method in brief: as §1

Sequence of PUM1 PUF domain R5-KSN (Q14671 828-1176 C1007K/R1008S/Q1011N): as the sequence (Q14671 828-1176 N971C/H972P/Q975L) above, with C144N, P145H, L148Q, C180K, R181S, Q184N counted along it

**Q.** For “GGCUAGAACUAGUGGAUCCCCCGGCGCCCGGCGGCUCGAGCCCGGGUAAGUGUCAAUAGUCUGCAUGCCGCCGGGCGCCAUGCCUGCAGGUCGACUCUAGAAAACAUG”, which binding signal (PUM1 PUF domain R5-KSN) is on record?
**A.** 3.85 log2 enrichment (interaction score)

**Q.** With “GGCUAGAACUAGUGGAUCCCCCGGCGCCCGGCGGCUCGAGCCCGGGUAAGUGUAUAUAGUCUGCAUGCCGCCGGGCGCCAUGCCUGCAGGUCGACUCUAGAAAACAUG” as the sequence, how does the binding signal (PUM1 PUF domain R4-CPL) read?
**A.** 1.78 log2 enrichment (interaction score)

**Q.** And the binding signal (PUM1 PUF domain R4-FGQ)?
**A.** 3.63 log2 enrichment (interaction score)

**Q.** “GGCUAGAACUAGUGGAUCCCCCGGCGCCCGGCGGCUCGAGCCCGGGUAAGUGUAAAUCGUCUGCAUGCCGCCGGGCGCCAUGCCUGCAGGUCGACUCUAGAAAACAUG” was tested. Which binding signal (PUM1 PUF domain R1-YKR) did it give?
**A.** 8.91 log2 enrichment (interaction score)

**Q.** What about the binding signal (PUM1 PUF domain R1-RRR) of the same sequence?
**A.** 2.46 log2 enrichment (interaction score)

**Q.** Which binding signal (PUM1 PUF domain R8-RHN) does the source give for “GGCUAGAACUAGUGGAUCCCCCGGCGCCCGGCGGCUCGAGCCCGGGUAAGCGUAAAUAGUCUGCAUGCCGCCGGGCGCCAUGCCUGCAGGUCGACUCUAGAAAACAUG” here?
**A.** 5.56 log2 enrichment (interaction score)

**Q.** Which binding signal (PUM1 PUF domain R2-AVA) does the source give for “GGCUAGAACUAGUGGAUCCCCCGGCGCCCGGCGGCUCGAGCCCGGGUAAGUGUAAAGAGUCUGCAUGCCGCCGGGCGCCAUGCCUGCAGGUCGACUCUAGAAAACAUG” here?
**A.** 2.41 log2 enrichment (interaction score)

**Q.** Which binding signal (PUM1 PUF domain R3-YWR) does the source give for “GGCUAGAACUAGUGGAUCCCCCGGCGCCCGGCGGCUCGAGCCCGGGUAAGUGUAAGUAGUCUGCAUGCCGCCGGGCGCCAUGCCUGCAGGUCGACUCUAGAAAACAUG” here?
**A.** 5.62 log2 enrichment (interaction score)

**Q.** What about the binding signal (PUM1 PUF domain R3-YRS) of the same sequence?
**A.** 4.29 log2 enrichment (interaction score)

**Q.** What does the source list for “GGCUAGAACUAGUGGAUCCCCCGGCGCCCGGCGGCUCGAGCCCGGGUAAGUGUAAAUAGUCUGCAUGCCGCCGGGCGCCAUGCCUGCAGGUCGACUCUAGAAAACAUG”?
**A.** binding signal (PUM1 PUF domain R4-CPL): 3.68 log2 enrichment (interaction score); binding signal (PUM1 PUF domain R3-YRS): 1.29 log2 enrichment (interaction score); binding signal (PUM1 PUF domain R3-CNT): 2.18 log2 enrichment (interaction score)

**Q.** “GGCUAGAACUAGUGGAUCCCCCGGCGCCCGGCGGCUCGAGCCCGGGUAAGUGUAAAUUGUCUGCAUGCCGCCGGGCGCCAUGCCUGCAGGUCGACUCUAGAAAACAUG” was tested. Which binding signal (PUM1 PUF domain R1-RRR) did it give?
**A.** 2.49 log2 enrichment (interaction score)

Source: PMC8384837, “Expanding the binding specificity for RNA recognition by a PUF domain”
